The first experiment deals with ELF4 (Homo sapiens, UniProt Q99607 1-663). The experiment in a line: DAPPL (digital affinity profiling via proximity ligation, sequencing); 10 mM Tris-HCl pH 7.5, 50 mM NaCl, 1 mM DTT, 4% glycerol, room temperature, 30 min; GST-TFs on glutathione beads, 16-mer random dsDNA library, 0.1% formaldehyde crosslink after washing; high values mean tight binding. The conditions noted are these: protein: recombinant; tags: N-terminal GST; dsDNA, one strand shown. The procedure, abridged:
(§1)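 Each value of binding signal is a hexamer's read frequency for a factor divided by the same hexamer's frequency in the tag-only sample. Barcoded, bead-captured GST fusions of human transcription factors made in yeast were pooled with that sample and incubated with 200 nmole of a random double-stranded 16-mer DNA library in Tris/NaCl/DTT/glycerol buffer at room temperature for 30 min. Washing, 0.1% formaldehyde crosslinking, proximity ligation, PCR and Illumina NextSeq500 sequencing followed.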
Chain of ELF4 (Q99607 whole entry, the tested form may be a part): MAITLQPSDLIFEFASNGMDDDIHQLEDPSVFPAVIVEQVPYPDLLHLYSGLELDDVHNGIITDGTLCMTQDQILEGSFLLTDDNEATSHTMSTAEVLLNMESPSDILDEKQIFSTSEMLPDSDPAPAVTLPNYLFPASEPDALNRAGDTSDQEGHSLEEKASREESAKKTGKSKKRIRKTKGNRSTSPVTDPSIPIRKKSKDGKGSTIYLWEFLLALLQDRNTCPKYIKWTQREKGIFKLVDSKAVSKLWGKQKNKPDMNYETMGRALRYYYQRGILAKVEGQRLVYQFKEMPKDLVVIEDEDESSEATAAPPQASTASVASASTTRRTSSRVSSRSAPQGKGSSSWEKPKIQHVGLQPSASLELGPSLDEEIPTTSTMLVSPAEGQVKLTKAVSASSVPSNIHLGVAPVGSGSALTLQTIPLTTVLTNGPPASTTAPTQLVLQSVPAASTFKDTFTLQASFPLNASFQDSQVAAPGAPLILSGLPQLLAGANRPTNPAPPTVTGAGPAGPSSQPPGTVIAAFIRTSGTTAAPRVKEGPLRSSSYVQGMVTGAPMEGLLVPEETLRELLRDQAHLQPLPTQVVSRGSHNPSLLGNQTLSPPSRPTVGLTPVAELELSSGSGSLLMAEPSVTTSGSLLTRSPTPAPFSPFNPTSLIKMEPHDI
CGGATG: the binding signal was 1.36 fold enrichment (6-mer frequency, TF over GST control).

Take CCATAC: the binding signal was 1.27 fold enrichment (6-mer frequency, TF over GST control).

Regarding AACAGG, the binding signal is 1.08 fold enrichment (6-mer frequency, TF over GST control).

On to GTAACA, for which the binding signal was 1.14 fold enrichment (6-mer frequency, TF over GST control).

Regarding GCGCCT, the binding signal is 1.07 fold enrichment (6-mer frequency, TF over GST control).

For TGTCCG, the binding signal was 1.41 fold enrichment (6-mer frequency, TF over GST control).

For the sequence GCACAT, the binding signal is 1.12 fold enrichment (6-mer frequency, TF over GST control).

Consider CGGCAT, for which the binding signal was 1.06 fold enrichment (6-mer frequency, TF over GST control).

CACTCA: the binding signal is 1.18 fold enrichment (6-mer frequency, TF over GST control).

As for GTATGC, the binding signal is 1.16 fold enrichment (6-mer frequency, TF over GST control).

As for CACAAT, the binding signal is 1.09 fold enrichment (6-mer frequency, TF over GST control).

In the case of CGACCG, the binding signal is 1.28 fold enrichment (6-mer frequency, TF over GST control).

For CCGCCC, the binding signal is 1.4 fold enrichment (6-mer frequency, TF over GST control).

For GATGTC, the binding signal was 1.24 fold enrichment (6-mer frequency, TF over GST control).

As to CCACCC, the binding signal is 1.32 fold enrichment (6-mer frequency, TF over GST control).

Turning to TTGGCC, the binding signal is 1.18 fold enrichment (6-mer frequency, TF over GST control).

Turning to GTACCT, the binding signal was 1.23 fold enrichment (6-mer frequency, TF over GST control).

For the sequence GATGCG, the binding signal is 1.14 fold enrichment (6-mer frequency, TF over GST control).

As for CATGGT, the binding signal was 1.32 fold enrichment (6-mer frequency, TF over GST control).

As for CGCCGC, the binding signal was 1.26 fold enrichment (6-mer frequency, TF over GST control).

Take CTGTCA: the binding signal is 1.13 fold enrichment (6-mer frequency, TF over GST control).

As for GCCGAC, the binding signal was 1.08 fold enrichment (6-mer frequency, TF over GST control).

Consider GCACAA, for which the binding signal is 1.11 fold enrichment (6-mer frequency, TF over GST control).

On to ACATGT, for which the binding signal was 1.15 fold enrichment (6-mer frequency, TF over GST control).

For the sequence CTGGTC, the binding signal was 1.16 fold enrichment (6-mer frequency, TF over GST control).

With CCAAAC, the binding signal is 1.14 fold enrichment (6-mer frequency, TF over GST control).

With ACAGGA, the binding signal was 1.04 fold enrichment (6-mer frequency, TF over GST control).

Consider AGTGGC, for which the binding signal was 1.19 fold enrichment (6-mer frequency, TF over GST control).

In the case of ACAAAC, the binding signal is 1.12 fold enrichment (6-mer frequency, TF over GST control).

Regarding CACACG, the binding signal was 1.18 fold enrichment (6-mer frequency, TF over GST control).

Turning to CCCATC, the binding signal is 1.17 fold enrichment (6-mer frequency, TF over GST control).

In the case of CCGGTT, the binding signal was 1.83 fold enrichment (6-mer frequency, TF over GST control).

As to CAAATG, the binding signal was 1.15 fold enrichment (6-mer frequency, TF over GST control).

For CCGGTA, the binding signal is 1.45 fold enrichment (6-mer frequency, TF over GST control).

CATCAC: the binding signal was 1.12 fold enrichment (6-mer frequency, TF over GST control).

Regarding CTGTGC, the binding signal was 1.21 fold enrichment (6-mer frequency, TF over GST control).

As to GAAGCG, the binding signal is 1.2 fold enrichment (6-mer frequency, TF over GST control).

With CAATGC, the binding signal was 1.3 fold enrichment (6-mer frequency, TF over GST control).

For the sequence GTCACA, the binding signal is 1.08 fold enrichment (6-mer frequency, TF over GST control).

The next experiment has as its target T1, ELK4 (Homo sapiens, UniProt P28324-2 1-405).
T1 sequence: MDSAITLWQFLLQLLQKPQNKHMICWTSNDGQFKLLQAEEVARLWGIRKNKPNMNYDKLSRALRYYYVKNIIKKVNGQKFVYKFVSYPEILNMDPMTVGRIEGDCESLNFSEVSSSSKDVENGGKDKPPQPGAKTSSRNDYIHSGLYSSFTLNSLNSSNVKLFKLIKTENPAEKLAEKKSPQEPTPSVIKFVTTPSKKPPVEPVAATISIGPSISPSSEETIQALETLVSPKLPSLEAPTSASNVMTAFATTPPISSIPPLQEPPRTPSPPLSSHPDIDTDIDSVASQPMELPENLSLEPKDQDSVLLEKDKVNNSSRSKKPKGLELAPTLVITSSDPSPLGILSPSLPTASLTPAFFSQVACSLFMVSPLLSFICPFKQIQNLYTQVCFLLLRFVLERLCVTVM
Described as above. The conditions noted are these: protein: recombinant; tags: N-terminal GST; dsDNA, one strand shown. The procedure, abridged:
as §1
Consider CGGATG, for which the binding signal is 1.31 fold enrichment (6-mer frequency, TF over GST control).

For the sequence CCATAC, the binding signal was 1.14 fold enrichment (6-mer frequency, TF over GST control).

For AACAGG, the binding signal is 1.09 fold enrichment (6-mer frequency, TF over GST control).

Consider GTAACA, for which the binding signal was 1.12 fold enrichment (6-mer frequency, TF over GST control).

Regarding GCGCCT, the binding signal was 1.28 fold enrichment (6-mer frequency, TF over GST control).

On to TGTCCG, for which the binding signal was 1.32 fold enrichment (6-mer frequency, TF over GST control).

As for GCACAT, the binding signal is 1.06 fold enrichment (6-mer frequency, TF over GST control).

Regarding CGGCAT, the binding signal was 1.1 fold enrichment (6-mer frequency, TF over GST control).

Regarding CACTCA, the binding signal was 1.17 fold enrichment (6-mer frequency, TF over GST control).

Consider GTATGC, for which the binding signal is 1.23 fold enrichment (6-mer frequency, TF over GST control).

Regarding CACAAT, the binding signal was 1.12 fold enrichment (6-mer frequency, TF over GST control).

As for CGACCG, the binding signal was 1.17 fold enrichment (6-mer frequency, TF over GST control).

Consider CCGCCC, for which the binding signal was 1.08 fold enrichment (6-mer frequency, TF over GST control).

On to GATGTC, for which the binding signal is 1.15 fold enrichment (6-mer frequency, TF over GST control).

As to CCACCC, the binding signal was 1.38 fold enrichment (6-mer frequency, TF over GST control).

For the sequence TTGGCC, the binding signal is 1.08 fold enrichment (6-mer frequency, TF over GST control).

For GTACCT, the binding signal is 1.25 fold enrichment (6-mer frequency, TF over GST control).

Take GATGCG: the binding signal is 1.32 fold enrichment (6-mer frequency, TF over GST control).

For the sequence CATGGT, the binding signal was 1.32 fold enrichment (6-mer frequency, TF over GST control).

For the sequence CGCCGC, the binding signal was 1.05 fold enrichment (6-mer frequency, TF over GST control).

In the case of CTGTCA, the binding signal was 1.27 fold enrichment (6-mer frequency, TF over GST control).

GCCGAC: the binding signal was 1.15 fold enrichment (6-mer frequency, TF over GST control).

As to GCACAA, the binding signal is 1.08 fold enrichment (6-mer frequency, TF over GST control).

Take ACATGT: the binding signal is 1.27 fold enrichment (6-mer frequency, TF over GST control).

For CTGGTC, the binding signal was 1.19 fold enrichment (6-mer frequency, TF over GST control).

In the case of CCAAAC, the binding signal was 1.15 fold enrichment (6-mer frequency, TF over GST control).

For the sequence ACAGGA, the binding signal is 1.04 fold enrichment (6-mer frequency, TF over GST control).

As for AGTGGC, the binding signal was 1.24 fold enrichment (6-mer frequency, TF over GST control).

Take ACAAAC: the binding signal is 1.08 fold enrichment (6-mer frequency, TF over GST control).

Regarding CACACG, the binding signal was 1.17 fold enrichment (6-mer frequency, TF over GST control).

On to CCCATC, for which the binding signal is 1.3 fold enrichment (6-mer frequency, TF over GST control).

CCGGTT: the binding signal was 1.87 fold enrichment (6-mer frequency, TF over GST control).

As to CAAATG, the binding signal is 1.11 fold enrichment (6-mer frequency, TF over GST control).

As to CCGGTA, the binding signal was 1.41 fold enrichment (6-mer frequency, TF over GST control).

CATCAC: the binding signal is 1.29 fold enrichment (6-mer frequency, TF over GST control).

In the case of CTGTGC, the binding signal was 1.12 fold enrichment (6-mer frequency, TF over GST control).

With GAAGCG, the binding signal was 1.2 fold enrichment (6-mer frequency, TF over GST control).

As to CAATGC, the binding signal was 1.21 fold enrichment (6-mer frequency, TF over GST control).

With GTCACA, the binding signal was 1.07 fold enrichment (6-mer frequency, TF over GST control).

For another experiment, the target named is T2, ETV2 (Homo sapiens, UniProt O00321 1-342).
T2 sequence: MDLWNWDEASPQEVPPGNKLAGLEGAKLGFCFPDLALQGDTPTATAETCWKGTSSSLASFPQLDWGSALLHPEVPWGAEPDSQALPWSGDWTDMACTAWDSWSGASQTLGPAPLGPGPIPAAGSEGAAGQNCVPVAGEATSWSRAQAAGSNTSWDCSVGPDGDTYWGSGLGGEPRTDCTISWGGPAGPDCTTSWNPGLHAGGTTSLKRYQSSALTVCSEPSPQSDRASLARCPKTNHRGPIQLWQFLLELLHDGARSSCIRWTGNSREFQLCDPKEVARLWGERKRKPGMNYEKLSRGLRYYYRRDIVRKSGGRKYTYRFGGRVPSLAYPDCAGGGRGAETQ
The description is as above. The conditions noted are these: protein: recombinant; tags: N-terminal GST; dsDNA, one strand shown. The procedure, abridged: as §1
Turning to CGGATG, the binding signal was 1.39 fold enrichment (6-mer frequency, TF over GST control).

On to CCATAC, for which the binding signal is 1.06 fold enrichment (6-mer frequency, TF over GST control).

As for AACAGG, the binding signal was 1.03 fold enrichment (6-mer frequency, TF over GST control).

As to GTAACA, the binding signal is 1.03 fold enrichment (6-mer frequency, TF over GST control).

On to GCGCCT, for which the binding signal was 1.13 fold enrichment (6-mer frequency, TF over GST control).

As for TGTCCG, the binding signal was 1.29 fold enrichment (6-mer frequency, TF over GST control).

Take GCACAT: the binding signal was 1.09 fold enrichment (6-mer frequency, TF over GST control).

For CGGCAT, the binding signal was 1.25 fold enrichment (6-mer frequency, TF over GST control).

With CACTCA, the binding signal is 1.27 fold enrichment (6-mer frequency, TF over GST control).

In the case of GTATGC, the binding signal was 1.25 fold enrichment (6-mer frequency, TF over GST control).

Consider CACAAT, for which the binding signal is 1.06 fold enrichment (6-mer frequency, TF over GST control).

CGACCG: the binding signal was 1.35 fold enrichment (6-mer frequency, TF over GST control).

Take CCGCCC: the binding signal is 1.2 fold enrichment (6-mer frequency, TF over GST control).

Take GATGTC: the binding signal was 1.24 fold enrichment (6-mer frequency, TF over GST control).

Take CCACCC: the binding signal was 1.3 fold enrichment (6-mer frequency, TF over GST control).

With TTGGCC, the binding signal is 1.08 fold enrichment (6-mer frequency, TF over GST control).

GTACCT: the binding signal was 1.32 fold enrichment (6-mer frequency, TF over GST control).

Consider GATGCG, for which the binding signal is 1.16 fold enrichment (6-mer frequency, TF over GST control).

Turning to CATGGT, the binding signal is 1.13 fold enrichment (6-mer frequency, TF over GST control).

For the origin of these results see article PMC7862700, “An all-to-all approach to the identification of sequence-specific readers for epigenetic DNA modifications on cytosine”.
